Test results taken from the antibiotic and cytotoxicity screens of Wong et al. (2023).
The whole screen tested about 39,000 compounds, of which about 3,300 (8.5%) were called active. The entries come from a sample that favours actives as a whole.

The molecules below were run on HepG2 (assay: cytotoxicity call (relative viability < 0.9)). Conditions: 10 µM.

SMILES	cytotoxicity call
CN1CCN(C(=O)C[C@H]2CC[C@@H]3[C@@H](COc4ccc(NC(=O)c5cscn5)cc4C(=O)N3C)O2)CC1	inactive
COc1cccc(-c2ccc3c(c2)O[C@@H](CN(C)C(=O)C2CC2)[C@H](C)CN([C@@H](C)CO)S3(=O)=O)c1	inactive
Cc1ncc(NC(=O)c2cccc(C(F)(F)F)c2)cc1-c1cnc(OC2CCOCC2)c(N2CCOCC2)c1	inactive
C[C@@H]1CN([C@@H](C)CO)C(=O)c2cc(NC(=O)Cc3cn(C)c4ccccc34)ccc2O[C@H]1CN(C)Cc1ccc(Oc2ccccc2)cc1	inactive
COc1ccc(S(=O)(=O)N(C)C[C@@H]2OCCCC[C@H](C)Oc3ccc(NC(=O)c4ccccc4)cc3C(=O)N([C@H](C)CO)C[C@@H]2C)cc1	inactive
CN(C)Cc1cn(CC[C@@H]2CC[C@H](N)[C@@H](CO)O2)nn1	inactive
C[C@@H]1CN([C@H](C)CO)C(=O)c2cc(NC(=O)c3ccccc3)ccc2O[C@@H](C)CCCCO[C@@H]1CN(C)C(=O)Cc1ccccc1	inactive
C[C@H](CO)N1C[C@H](C)[C@@H](CN(C)C)OCCCC[C@H](C)Oc2ccc(NC(=O)Nc3ccc(C(F)(F)F)cc3)cc2C1=O	inactive
O=C(CCCCCCC(=O)Nc1ccc([C@H]2O[C@@H](CSc3ccncc3)C[C@@H](c3ccccc3)O2)cc1)NO	inactive
Cc1ccc(S(=O)(=O)N(C)C[C@@H]2OCCCC[C@@H](C)Oc3ccc(NS(=O)(=O)c4ccc(Cl)cc4)cc3C(=O)N([C@H](C)CO)C[C@@H]2C)cc1	inactive
CO[C@H]1/C=C\C=C(/C)C(=O)NC2=CC(=O)C=C(C2=O)[C@H](OC)[C@@H](C)C[C@H](OC)[C@H](O)[C@@H](C)/C=C(\C)[C@@H]1OC(N)=O	inactive
Cc1noc(C)c1NC(=O)N[C@@H]1C=C[C@H](CC(=O)N2CCN(C)CC2)O[C@H]1CO	inactive
C=C1COC(=O)[C@@H]2[C@@H](CO)[C@@H](O)C[C@H]12	inactive
CC[C@H](C)C[C@H](C)CCCCCCCCC(=O)N[C@H]1C[C@@H](O)[C@@H](NCCN)NC(=O)[C@@H]2[C@@H](O)CCN2C(=O)[C@H]([C@H](O)CCN)NC(=O)[C@H]([C@H](O)[C@@H](O)c2ccc(O)cc2)NC(=O)[C@@H]2C[C@@H](O)CN2C(=O)[C@H]([C@@H](C)O)NC1=O	inactive
C[C@H]1CN([C@@H](C)CO)C(=O)c2cc(NS(=O)(=O)c3ccccc3)ccc2O[C@H]1CN(C)Cc1ccc(-c2ccccc2)cc1	inactive
CC(C)NC(=O)Nc1ccc2c(c1)CC(=O)N([C@H](C)CO)C[C@@H](C)[C@H](CN(C)S(=O)(=O)c1ccccc1)O2	inactive
C[C@H]1CN([C@@H](C)CO)C(=O)c2cc(C#CC3(O)CCCC3)cnc2O[C@@H]1CN(C)S(=O)(=O)c1ccccc1	inactive
C[C@H](CO)N1C[C@H](C)[C@H](CN(C)Cc2ccc(C(=O)Nc3ccccc3N)cc2)OCCCC[C@H](C)Oc2ccc(N(C)C)cc2C1=O	inactive
C=C(C)C1CCC2(C(=O)O)CCC3(C)C(CCC4C5(C)CCC(O)C(C)(C)C5CCC43C)C12 (stereo not given)	inactive
C[C@@H]1CCCCO[C@@H](CN(C)CC2CCCCC2)[C@@H](C)CN([C@H](C)CO)C(=O)c2cc(NC(=O)CCCCCC(=O)Nc3ccccc3N)ccc2O1	inactive
Cc1noc(C)c1NC(=O)Nc1ccc2c(c1)C(=O)N([C@H](C)CO)C[C@H](C)[C@@H](CN(C)C(=O)Nc1cccc3ccccc13)OCCCC[C@H](C)O2	inactive
COCC#Cc1cnc2c(c1)C(=O)N([C@@H](C)CO)C[C@@H](C)[C@H](CN(C)C(=O)Nc1ccc(OC)cc1)O2	inactive
Cl.OC(CCN1CCCCC1)(c1ccccc1)C1CCCCC1 (stereo not given)	inactive
C[C@@H]1CN([C@H](C)CO)S(=O)(=O)c2ccc(C#Cc3ccncc3)cc2O[C@@H]1CN(C)C(=O)C1CCC1	active
C[C@@H]1CN([C@H](C)CO)C(=O)c2cc(C3=CCCCC3)cnc2O[C@@H]1CN(C)C(=O)CN1CCOCC1	inactive

SMILES	cytotoxicity call
C[C@H](CO)N1C[C@H](C)[C@H](CN(C)Cc2ccncc2)Oc2ccc(NS(=O)(=O)c3ccccc3)cc2C1=O	inactive
CO[C@H]1C[C@@H](C[C@@H](C)[C@H]2CC(=O)[C@H](C)/C=C(\C)[C@@H](O)[C@H](OC)C(=O)[C@H](C)C[C@H](C)/C=C/C=C\C=C(C)[C@H](OC)C[C@@H]3CC[C@@H](C)[C@@](O)(O3)C(=O)C(=O)N3CCCC[C@H]3C(=O)O2)CC[C@H]1OC(=O)C(C)(CO)CO	active
COc1ccc2c(c1)OC1COc3cc(OC)c(OC)cc3C1C2=O (stereo not given)	active
C[C@@H]1CN([C@@H](C)CO)C(=O)Cc2cc(NC(=O)CCCCCC(=O)Nc3ccccc3N)ccc2O[C@H]1CN(C)S(C)(=O)=O	inactive
C[C@@H]1CCCCO[C@@H](CN(C)Cc2ccc(C(F)(F)F)cc2)[C@H](C)CN([C@H](C)CO)C(=O)c2cc(NC(=O)CCCN(C)C)ccc2O1	inactive
O=C(C[C@@H]1CC[C@H]2[C@@H](COC[C@@H](O)CN2C(=O)Nc2ccc3c(c2)OCO3)O1)N1CCN(c2ccccc2)CC1	inactive
Cc1cc(C(=O)Nc2cccc3c2O[C@@H](CN(C)Cc2ccccc2)[C@@H](C)CN([C@H](C)CO)C3=O)n(C)n1	inactive
Clc1ccc(Cn2ccnc2)cc1	inactive
C[C@H]1CN([C@@H](C)CO)C(=O)c2cc(NC(=O)CCC(F)(F)F)ccc2O[C@@H]1CN(C)Cc1ccc(C(F)(F)F)cc1	inactive
COC(=O)CCCCCCC(=O)N/N=C/[C@H](O)[C@@H](O)[C@H](O)CO	inactive
C[C@H](CO)N1C[C@H](C)[C@H](CN(C)Cc2ccc(-c3ccccc3)cc2)Oc2ccc(NC(=O)Nc3ccc(C(F)(F)F)cc3)cc2C1=O	active
C[C@@H]1CN([C@H](C)CO)C(=O)c2cc(C#Cc3cccnc3)cnc2O[C@@H]1CN(C)S(=O)(=O)c1ccccc1F	inactive
COc1ccc(S(=O)(=O)Nc2ccc3c(c2)C(=O)N([C@@H](C)CO)C[C@H](C)[C@@H](CN(C)Cc2ccc(C(F)(F)F)cc2)OCCCC[C@@H](C)O3)cc1	active
C[C@@H]1CCCCO[C@@H](CN(C)S(=O)(=O)c2cccs2)[C@H](C)CN([C@@H](C)CO)C(=O)c2cc(NC(=O)NC3CCCCC3)ccc2O1	inactive
COc1ccc(CN(C)C[C@@H]2OCCCC[C@H](C)Oc3ccc(NC(=O)C4CCCCC4)cc3C(=O)N([C@@H](C)CO)C[C@H]2C)cc1	active
Cc1noc(C)c1NC(=O)N(C)C[C@H]1Oc2ncc(C#CCC(C)C)cc2C(=O)N([C@@H](C)CO)C[C@@H]1C	inactive
C[C@@H]1CN([C@@H](C)CO)C(=O)c2cc(NC(=O)C3CCCCC3)ccc2O[C@@H](C)CCCCO[C@H]1CN(C)CC1CCCCC1	active
Cc1noc(C)c1S(=O)(=O)Nc1ccc2c(c1)CC(=O)N([C@H](C)CO)C[C@@H](C)[C@H](CN(C)S(C)(=O)=O)O2	inactive
O=c1[nH]nc(N2CCOCC2)c(=O)[nH]1	inactive
C[C@@H]1CN([C@H](C)CO)S(=O)(=O)c2ccc(C#Cc3ccncc3)cc2O[C@@H]1CN(C)S(=O)(=O)c1ccc(F)cc1	active
Cc1noc(C)c1NC(=O)N(C)C[C@@H]1Oc2c(NC(=O)C3CC3)cccc2C(=O)N([C@H](C)CO)C[C@H]1C	inactive
C[C@@H]1CCCCO[C@H](CN(C)Cc2ccncc2)[C@H](C)CN([C@H](C)CO)C(=O)c2cc(NS(=O)(=O)c3ccc(Cl)cc3)ccc2O1	inactive
C[C@@H]1CN([C@H](C)CO)C(=O)c2cc(NC(=O)Nc3ccccc3)ccc2O[C@H]1CN(C)C(=O)Nc1ccc(C(F)(F)F)cc1	inactive
C[C@@H]1CCCCO[C@H](CN(C)C(=O)Nc2ccc(C(F)(F)F)cc2)[C@@H](C)CN([C@H](C)CO)C(=O)c2cc(NS(=O)(=O)c3ccc(Cl)cc3)ccc2O1	inactive
C=CCOC(=O)[C@@H]1[C@H]2C(=O)O[C@H](c3ccccc3)[C@H](c3ccccc3)N2[C@H](c2ccc(OCCOC(=O)[C@@H]3C[C@@H]4C(=O)N[C@@H](CC(C)C)C(=O)N4[C@@H]3c3ccc(O)cc3)cc2)[C@@]12C(=O)Nc1ccc(I)cc12	inactive

SMILES	cytotoxicity call
COc1cc2c(cc1OC)CN(C(=O)[C@@H]1[C@H]3C(=O)O[C@H](c4ccccc4)[C@H](c4ccccc4)N3[C@H](c3ccc(O)cc3)[C@@]13C(=O)Nc1ccccc13)CC2	inactive
CCCCCCCCNC[C@@H](O)[C@H](O)[C@@H](O)[C@@H](O)CO	inactive
CC(=O)N(O)CCCCCNC(=O)CCC(=O)N(O)CCCCCNC(=O)CCC(=O)N(O)CCCCCN.CS(=O)(=O)O	active
C[C@H](CO)N1C[C@H](C)[C@H](CN(C)CC2CCCCC2)OCCCC[C@H](C)Oc2ccc(NC(=O)Nc3ccc(F)cc3)cc2C1=O	active
C[C@H](CO)N1C[C@H](C)[C@H](CN(C)Cc2ccc(Oc3ccccc3)cc2)Oc2ccc(NC(=O)Nc3ccc(F)cc3)cc2CC1=O	active
C[C@H]1CN([C@@H](C)CO)C(=O)c2cc(C#CC3(O)CCCC3)cnc2O[C@@H]1CN(C)C(=O)Cc1ccccc1	inactive
COCC(=O)Nc1ccc2c(c1)[C@@H]1C[C@@H](CC(=O)N3CCOCC3)O[C@H](CO)[C@@H]1O2	inactive
CCCN1C[C@@H](C)[C@H](OC)CN(C)C(=O)c2cc(NS(=O)(=O)c3cn(C)cn3)ccc2OC[C@@H]1C	inactive
C[C@H](CO)N1C[C@H](C)[C@H](CN(C)C(=O)CN(C)C)Oc2cc(C#Cc3ccc(F)cc3)ccc2S1(=O)=O	inactive
C[C@@H]1CN([C@@H](C)CO)C(=O)c2cc(NC(=O)Nc3ccccc3)ccc2O[C@H]1CN(C)Cc1ccc(C(F)(F)F)cc1	inactive
Cc1ccc(S(=O)(=O)Nc2ccc3c(c2)C(=O)N([C@H](C)CO)C[C@@H](C)[C@H](CN(C)C(=O)NC2CCCCC2)OCCCC[C@H](C)O3)cc1	inactive
COCC(=O)NCc1n[nH]c(=O)c2ccccc12	inactive
C[C@@H]1CCCCO[C@@H](CN(C)S(C)(=O)=O)[C@H](C)CN([C@@H](C)CO)C(=O)c2cc(N(C)C)ccc2O1	inactive
O=C1N[C@@H](Cc2c[nH]c3ccccc23)COC(=O)[C@@H](Cc2ccc(F)cc2)CCC=CC[C@H]1CC(=O)N(CCO)Cc1ccccc1	inactive
COC(=O)C[C@](O)(CCCC(C)(C)O)C(=O)O[C@@H]1C(OC)=C[C@]23CCCN2CCc2cc4c(cc2[C@H]13)OCO4	active
CC(O)C1C(=O)N2C(C(=O)O)=C(SC3CNC(C(=O)N(C)C)C3)C(C)C12 (stereo not given)	inactive
Cc1noc(C)c1NC(=O)N(C)C[C@H]1Oc2c(NC(=O)c3ccc(-c4nccs4)cc3)cccc2C(=O)N([C@@H](C)CO)C[C@H]1C	inactive
CC(C)NC(=O)N(C)C[C@H]1Oc2ccc(NC(=O)CCC(F)(F)F)cc2CC(=O)N([C@@H](C)CO)C[C@@H]1C	active
O=C1C(NS(=O)(=O)c2ccc(Br)cc2)=C(c2ccc(OC(F)(F)F)cc2)C(=O)c2ccccc21	inactive
CO[C@H]1CN(C)C(=O)c2cc(NS(=O)(=O)c3ccccc3)ccc2OC[C@@H](C)N(C(=O)NC(C)C)C[C@H]1C	inactive
COc1cccc(S(=O)(=O)N(C)C[C@@H]2Oc3cc(C#CCN(C)C)ccc3S(=O)(=O)N([C@@H](C)CO)C[C@H]2C)c1	inactive
CCS(=O)(=O)NCC[C@H]1CC[C@H](NC(=O)C2CC2)[C@H](CO)O1	inactive
C[C@H](CO)N1C[C@H](C)[C@H](CN(C)Cc2ccc(C(=O)O)cc2)Oc2c(NC(=O)C3CCOCC3)cccc2C1=O	inactive
C[C@@H]1CCCCO[C@@H](CN(C)Cc2ccc(Cl)c(Cl)c2)[C@H](C)CN([C@@H](C)CO)C(=O)c2cc(NS(=O)(=O)c3cccs3)ccc2O1	inactive
C[C@H](CO)N1C[C@H](C)[C@@H](CN(C)Cc2ccc(-c3ccccc3)cc2)Oc2c(NC(=O)c3ccc(-c4nccs4)cc3)cccc2C1=O	inactive
